Assay results from PubChem BioAssay.
Several values for one entry are separate records, joined by “and”; a condition that tells them apart may be missing. Equal entries are not always repeated. Activity calls are given as the source filed them. Unless noted, how the calls were made is not given here. Where a SMILES comes first, the peptide text is derived from it. The star is where a group is joined. Cbz = O=C(OCc1ccccc1)*

Legend:
[1] = hESC survival regulators, cell-based (AID 493140); conditions: human embryonic stem cell survival screen; stronger effect = higher value;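 further: cells exposed to compounds for four days before counting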
[2] = sensitizers of A549 cells to miR-34 induction, primary screen, imaging, A549 dox-inducible miR-34, nuclei and caspase counts (AID 1347080;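 active means compounds whose cell count with miR-34 switched on is under 0.7 times the count with it off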); conditions: A549 miR-34 inducible, Hoechst nuclei count, 48 h
[3] = inhibitors of Cryptococcus chitosan production, flow cytometry, Cibacron Brilliant Red staining (AID 1347148); conditions: Cryptococcus neoformans chitosan, stronger effect = lower value; at 10 µM unless noted;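 further: compound exposure lasted three days at 37 degrees C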
[4] = circadian clock period modulators, cell-based, LOPAC library, luminescence reporter (AID 2774); conditions: circadian reporter cells, at 7 µM, actives lie on both sides;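 further: values are relative to mean of DMSO wells on each plate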
[5] = test system: Hepatitis C virus NS3 helicase; experiment: HCV NS3 helicase inhibitors, primary screen, biochemical, fluorescence polarization, LOPAC1280 library (AID 687035; in the data active means inhibition above about 37%); conditions: Purified HCV NS3 helicase, Cy5-dT15 ssDNA binding fluorescence polarization; stronger effect = higher value; concentration not given here
[6] = Cy5 fluorescence quenching or enhancement artefacts, artefact control for HCV NS3 helicase inhibitor project, biochemical, LOPAC1280 (AID 687037); conditions: Cy5-DNA-NS3h complex fluorescence interference counterscreen
[7] = phospholipid biosynthesis inhibitors in animal cells, primary screen, cell-based, LOPAC library, screen 4 (AID 1347384); conditions: phospholipid biosynthesis inhibition screen, at 10 µM
[8] = viability rescue of complex I mutant cybrids, primary screen, cell-based, galactose medium, ATP luminescence (AID 1645843;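 active means z-score of at least 1.8 in each of two replicates, scored against plate mean and spread of sample wells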;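 further: positive z means more ATP and so rescue of galactose-driven cybrid death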); conditions: complex I mutant cybrid cells, 72 h, stronger effect = higher value
[9] = liver-stage malaria parasite growth inhibition, primary screen, cell-based, HepG2, luciferase luminescence, HepG2 viability (AID 624349; in the data active means parasite load remaining mostly below about 12%, no sharp cut-off; inactive means mostly above about 10%;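 further: 100% = mean of DMSO negative control wells on the same plate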); conditions: P. berghei liver stage in HepG2, luciferase luminescence, concentration not given here; parasite load remaining: stronger effect = lower value; viability: measured here: HepG2 viability without parasites
[10] = survival rescue of mitochondrial mutant cells in low glucose, primary screen, MELAS cybrids, Rieske KO mouse fibroblasts, CellTiter-Glo (AID 1508586;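 active means mean z-score across replicates of 1.96 or higher in either the MELAS or the Rieske mutant cell line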;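 further: z relative to plate mean and SD of compound and empty wells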)
[11] = stronger effect = lower value, cell number ratio, induced over uninduced
[12] = measured here: relative caspase fold change +Dox/-Dox
[13] = measured here: total cells with miR-34 induction, stronger effect = lower value
[14] = measured here: total cells without miR-34 induction
[15] = MELAS cybrid survival, CellTiter-Glo 48 h, stronger effect = higher value
[16] = Rieske KO mouse fibroblast survival, CellTiter-Glo 72 h

SMILES: CCCCCCCC/C=C\C/C=C\C/C=C\CCCC(=O)O
- survival [1]: 69.8 (inactive)
- fold change [2, 11]: 0.997 (inactive) and 0.986 (inactive)
- fold change [2, 12]: 1.14 and 0.749
- cell count [2, 13]: 6200 and 5590
- cell count [2, 14]: 6220 and 5670
- fold fluorescence [3]: 4.51 (inactive)

SMILES: O=C(O)CCC/C=C\CC1C2CCC(O2)C1CNNC(=O)Nc1ccccc1 (configuration not stated)
- survival [1]: 88.6 (inactive)
- fold change [2, 11]: 0.964 (inactive) and 0.895 (inactive)
- fold change [2, 12]: 1.45 and 1.09
- cell count [2, 13]: 5700 and 5510
- cell count [2, 14]: 5910 and 6160
- fold fluorescence [3]: 4.39 (inactive)

SMILES: CCCCCCCC/C=C\CCCCCCCC(=O)NCC
- fold change [2, 11]: 1.03 (inactive)
- fold change [2, 12]: 0.997
- cell count [2, 13]: 6050
- cell count [2, 14]: 5880

SMILES: CC(C)(C)c1cc(/C=C(\C#N)C(N)=S)cc(C(C)(C)C)c1O
- period change [4]: 0.535 h (inactive)
- survival [1]: 106 (inactive)
- inhibition [5]: 5% (inactive)
- fluorescence ratio (interference) [6]: 1 (inactive)
- fold change [2, 11]: 1.09 (inactive) and 1.17 (inactive)
- fold change [2, 12]: 1.31 and 0.937
- cell count [2, 13]: 4070 and 1820
- cell count [2, 14]: 3720 and 1560
- fold fluorescence [3]: 11.2 [at 158 µM] (inactive)
- outcome [7]: active
- z-score [8]: -1.35 (inactive)

SMILES: NC(=Nc1ccccc1)NC(=O)c1nc(Cl)c(N)nc1N
- period change [4]: -0.435 h (inactive)
- parasite load remaining [9]: 58.8% (inactive)
- viability [9]: 98%
- inhibition [5]: -2% (inactive)
- fluorescence ratio (interference) [6]: 1 (inactive)
- fold change [2, 11]: 1.04 (inactive) and 0.937 (inactive) and 0.841 (inactive)
- fold change [2, 12]: 1.01 and 1.25 and 1.03
- cell count [2, 13]: 5840 and 3000 and 8780
- cell count [2, 14]: 5620 and 3200 and 10400
- fold fluorescence [3]: 5.89 [at 163.5 µM] (inactive)
- outcome [7]: inactive
- z-score [10, 15]: 1.28 (inactive)
- z-score [10, 16]: 0.859
- z-score [8]: -0.925 (inactive) and 0.595 (inactive)

SMILES: CCCCCC[C@@H]([C@@H](C)O)n1cnc2c(N)ncnc21
- period change [4]: 0.15 h (inactive)
- inhibition [5]: -4% (inactive)
- fluorescence ratio (interference) [6]: 1 (inactive)
- fold change [2, 11]: 0.934 (inactive) and 0.834 (inactive)
- fold change [2, 12]: 0.993 and 0.703
- cell count [2, 13]: 8420 and 3190
- cell count [2, 14]: 9020 and 3820
- fold fluorescence [3]: 5.1 [at 180.3 µM] (inactive)
- outcome [7]: inactive
- z-score [8]: -0.69 (inactive)

SMILES: CC(C)[C@H](NC(=O)OCc1ccccc1)C(=O)N[C@H](C=O)Cc1ccccc1 (Cbz-Val-Phe-aldehyde)
- period change [4]: -0.095 h (inactive)
- inhibition [5]: 1% (inactive)
- fluorescence ratio (interference) [6]: 1.1 (inactive)
- fold change [2, 11]: 1.08 (inactive) and 0.959 (inactive)
- fold change [2, 12]: 1.1 and 1.17
- cell count [2, 13]: 9200 and 4810
- cell count [2, 14]: 8520 and 5010
- fold fluorescence [3]: 5.31 [at 130.7 µM] (inactive)
- outcome [7]: inactive
- z-score [8]: 0.52 (inactive)

SMILES: O=C1NC(O)=NC1(c1ccccc1)c1ccccc1
- period change [4]: -0.095 h (inactive)
- inhibition [5]: -2% (inactive)
- fluorescence ratio (interference) [6]: 1.1 (inactive)
- fold change [2, 11]: 0.966 (inactive) and 0.93 (inactive)
- fold change [2, 12]: 1.46 and 0.866
- cell count [2, 13]: 9800 and 7860
- cell count [2, 14]: 10100 and 8450
- fold fluorescence [3]: 4.71 [at 198.2 µM] (inactive)
- z-score [10, 15]: -0.314 (inactive)
- z-score [10, 16]: -0.0769
- z-score [8]: 0.26 (inactive)

SMILES: CCN(CC)CCCCCCCCOC(=O)c1cc(OC)c(OC)c(OC)c1
- period change [4]: -0.085 h (inactive)
- inhibition [5]: -4% (inactive)
- fluorescence ratio (interference) [6]: 0.9 (inactive)
- fold change [2, 11]: 1.02 (inactive) and 0.949 (inactive)
- fold change [2, 12]: 0.695 and 1.09
- cell count [2, 13]: 8240 and 4880
- cell count [2, 14]: 8090 and 5140
- fold fluorescence [3]: 8.07 [at 126.4 µM] (inactive)
- outcome [7]: inactive
- z-score [8]: -0.285 (inactive)
